Reference: PubChem BioAssay AID720513 (Broad Institute, 2013)
Hit rate of the full screen: of about 2,100 compounds, about 480 (23%) were called active. Inconclusive results (about 5%) are left out.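 Rule for the calls: active = fitted curve reaches 40% activation at or below the top valid concentration, in every replicate test; inconclusive = replicate tests disagree on the call; inactive = the rest, including activity in the opposite direction.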 The list is a sample of the results. Potency and affinity values are given separately.

Assay: activators raising PGC1a acetylation in cells, dose response, cell-based, cherry-picked samples, set 6 (AID 720513);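 note: cells made to overexpress flag tagged PGC1a plus GCN5 acetyltransferase by viral infection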
Details: U2OS PGC1a acetylation AlphaLISA, overnight, 0 = neutral, -100 = inhibitor control; series mostly up to 19.5 µM

outcome, inactive:
Cc1ccccc1Cn1nc(C)c(NC(=O)c2cc(-c3cccs3)on2)c1C
NC(=O)COC(=O)/C=C/c1ccc2ccccc2n1
CCOc1ccc(N2C(=O)Cc3ccccc3C2=O)cc1
COc1ccc(S(=O)(=O)N2c3ccc(F)cc3CCC2C)cc1 (centres undefined)
CCc1ccc(N2CC(O)=C(c3nc4ccccc4c(=O)[nH]3)C2=N)cc1
O=C(CCc1nc2ccccc2c(=O)[nH]1)OCC(=O)N1CCc2ccccc21
CO[C@H]1CN(C)C(=O)c2ccc(NC(=O)c3ccno3)cc2OC[C@H](C)NC[C@H]1C
Cc1cccc(C)c1NC(=O)CN(C)C(=O)c1cc(S(=O)(=O)N(C)C)ccc1N1CCCC1
COc1ccccc1C(=O)Nc1ccc2c(c1)nc(CCNC(=O)c1ccco1)n2C
CN(Cc1ccccc1)S(=O)(=O)c1ccc(S(=O)(=O)N(Cc2ccc(F)cc2)C2CCCC2)cc1
Cc1ccc2nsnc2c1S(=O)(=O)N(Cc1ccco1)Cc1cc2cccc(C)c2[nH]c1=O
COc1ccc(-c2csc(N(CCCN(C)C)C(=O)c3cccs3)n2)cc1
COc1ccc(-c2csc(N(CCCN(C)C)C(=O)c3ccc(Br)cc3)n2)cc1
CO[C@H]1CN(C)C(=O)c2cc(NC(C)=O)ccc2OC[C@@H](C)N(CC2CCCCC2)C[C@@H]1C
CC(c1n[nH]c(=S)n1Cc1ccccc1)N(C)C (centres undefined)
O=S(=O)(c1ccc2[nH]ccc2c1)N1CCCCCC1
CCCCSCCCNC(=O)c1cn(C)c2ccc(S(=O)(=O)N3CCCC3)cc2c1=O
CCNc1nc(Oc2ccc(C#N)cc2)cc(C(F)(F)F)n1
CCOC(=O)C1=C(C)N=C2SC(C(=O)OC)=CC(=O)N2C1c1cccc(OC)c1 (centres undefined)
COc1ccccc1C(=O)Oc1cc(N)n(S(=O)(=O)c2ccc(C)cc2)n1
Cn1c(Cl)cnc1C1CC(=O)c2cc(Cl)ccc2O1 (centres undefined)
Cc1noc(C)c1NC(=O)N(C)C[C@@H]1Oc2c(NS(=O)(=O)c3cn(C)cn3)cccc2C(=O)N([C@@H](C)CO)C[C@@H]1C
CO[C@@H]1CN(C)C(=O)c2cc(NS(=O)(=O)c3ccc(Cl)cc3)ccc2OC[C@H](C)N(C)C[C@H]1C
CC(C)C#Cc1ccc2c(c1)O[C@@H](CN(C)C(=O)C1CC1)[C@@H](C)CN([C@@H](C)CO)S2(=O)=O
Cc1cccc(C)c1NC(=O)C(NC(=O)c1ccccn1)c1ccc([N+](=O)[O-])cc1 (centres undefined)
CCOC(=O)CC1C(=O)NCCN1S(=O)(=O)c1ccc(C)cc1 (centres undefined)
CCOC(=O)C1=C(CS(=O)(=O)c2ccccc2)NC(=O)NC1c1ccc(O)c(OC)c1 (centres undefined)
CCCCCC(=O)N1C[C@H](n2cc(-c3ccc(F)cc3)nn2)[C@@H](O)C[C@@H]1c1ccc(C)cc1
OC[C@@H]1[C@H](c2ccc(C#CC3CCCC3)cc2)[C@H]2CN(CCC(F)(F)F)CCCCN12
CO[C@H]1CN(C)C(=O)c2cc(NC(=O)NC(C)C)ccc2OC[C@H](C)N(Cc2ccc(-c3ccccn3)cc2)C[C@@H]1C
CCCS(=O)(=O)N1CCCC(C(=O)NCCCOC(C)C)C1 (centres undefined)
Cc1ccc(-c2nc(NC(=O)c3nn(C)cc3[N+](=O)[O-])sc2C)cc1
Cc1nnc(NC(=O)CSc2ncc(-c3ccccc3)[nH]2)s1
CO[C@H]1CN(C)C(=O)c2ccc(NS(=O)(=O)c3ccccc3)cc2OC[C@@H](C)N(C(=O)NC(C)C)C[C@@H]1C
O=C(c1cc(Cl)ccc1Cl)N1CCc2ccccc21
O=C(c1ccccc1Cl)N1CCNCC1
O=C(O)c1ccccc1C(=O)N1CCN(C(=O)c2ccccc2Cl)CC1
C[C@H](CO)N1C[C@H](C)[C@@H](CN(C)Cc2cncnc2)Oc2cc(C#CC3CC3)ccc2S1(=O)=O
O=C(COn1nnc2ccc(Cl)cc21)NC12CC3CC(CC(C3)C1)C2
CC(C)(C)OC(=O)NCCc1nnc(SCc2ccc(Cl)cc2)o1
CCOc1ccccc1OCCn1nnc2ccccc21
OC(CN1c2ccccc2Sc2ccccc21)Cn1nnc2ccccc21 (centres undefined)
CN1C[C@H](C(=O)N[C@]2(C)O[C@@]3(O)[C@@H]4CCCN4C(=O)[C@H](Cc4ccccc4)N3C2=O)CC2c3cccc4[nH]cc(c34)C[C@H]21 (some centres undefined)
O=C(Nc1cccc(F)c1)N1C[C@@H]2N[C@H](C1)C2c1ccc(-c2ccc(F)cc2)cc1 (some centres undefined)
C[C@H](CO)N1C[C@H](C)[C@H](CN(C)S(C)(=O)=O)Oc2ncc(-c3cc4ccccc4o3)cc2C1=O
O=C(Nc1nc2ccccc2[nH]1)c1ccc(Cl)c(S(=O)(=O)N2CCCC2)c1
CC(C)[C@H](NC(=O)NCc1cccs1)C(=O)O
CCOc1ccnc(OCC)c1Br
C[C@@H]1CN([C@H](C)CO)C(=O)c2cc(NS(C)(=O)=O)ccc2O[C@@H]1CN(C)S(=O)(=O)c1ccc(Cl)cc1
CCN1CCN(Cc2ccc(NC(=O)c3ccc(C)c(NC(=O)c4c[nH]c5cc(C(F)(F)F)ccc5c4=O)c3)cc2C(F)(F)F)CC1
Cc1ccccc1S(=O)(=O)NCC[C@@H]1CC[C@@H](NC(=O)C2CCOCC2)[C@H](CO)O1
COCCSc1ccccc1C(=O)Nc1cc(C)on1
Cn1nnnc1SC1CC(=O)N(c2ccccc2)C1=O (centres undefined)
CN(C)C(=O)c1ccc(-c2ccc([C@@H]3[C@H]4CN(C(=O)CC5CC5)CC(=O)N4[C@H]3CO)cc2)cc1
OC(c1ccc(Cl)cc1Cl)C(Cc1cccnc1)n1cncn1 (centres undefined)
OC(c1cc(-c2ccc(Cl)cc2)nc2ccccc12)C1CCCCN1 (centres undefined)
COc1ccc2c(c1)sc1nc(-c3ccccc3)cn12
COc1ccc2c3c(n(C)c2c1)[C@H](CO)NCC31CCN(Cc2cc(F)ccc2F)CC1
Cc1ccc(C(=O)NNC(=O)c2cccc(Br)c2)cc1
Cc1ccccc1NC(=O)CC1c2ccccc2CC(C)(C)N1C (centres undefined)
CCN1CCN(c2nnc(-c3ccccc3)c3ccccc23)CC1
Cc1ccc(S(=O)(=O)N2CCN(C(=O)CSc3nc4ccccc4c(=O)[nH]3)CC2)c(C)c1
Cn1nc(-c2ccccc2F)c2cc(C(=O)N3CCN(C(=O)c4ccco4)CC3)sc21
O=C1c2ccccc2-c2c1cccc2C(=O)N1CCN(C(=O)c2ccco2)CC1
O=C(COc1ccccc1)N1CCN=C1SCc1ccccc1
CN1CCN(C(=O)c2sc(=S)n(-c3ccccc3)c2N)CC1
Cc1cc(C)c2nc(N3CCCC(C(=O)N4CCC(C(N)=O)CC4)C3)sc2c1 (centres undefined)
Cc1cc(C)cc(C(=O)Nc2ccc3[nH]c(=O)[nH]c3c2)c1
COc1cccc(N2CCN(c3ncnc4c3[nH]c3ccc(F)cc34)CC2C)c1 (centres undefined)
C=CCOc1ccccc1CNc1ccc2[nH]c(=O)[nH]c2c1
O=C(C[C@H]1C=C[C@H](NC(=O)Nc2ccc(C(F)(F)F)cc2)[C@@H](CO)O1)NCc1ccccn1
COc1ccc(S(=O)(=O)N2CCN(C(=O)c3cccs3)CC2)cc1OC
O=C(Cc1ccccc1)N1N=C(c2ccncc2)CC1(O)C(F)(F)F (centres undefined)
CC(=O)c1cccc(-n2nnnc2SCC(=O)NNC(=O)C(C)C)c1
C[C@H](CO)N1C[C@H](C)[C@H](CN(C)S(=O)(=O)c2ccc(F)cc2)Oc2ncc(-c3cccc(C(=O)N(C)C)c3)cc2C1=O
Cc1nonc1NC(=O)CSc1nc(C2CCCCC2)nc2ccccc12
CC(C)(CO)CNc1ccn2nccc2n1
O=C(CSC1=NS(=O)(=O)c2ccccc2N1)Nc1ccc(F)cc1
Cc1cccc(C)c1NC(=O)CS(=O)CC(=O)Nc1ccc(F)cc1F (centres undefined)
O=C1C=CCCN1C(=O)/C=C/c1cccc(Br)c1
Cn1nnnc1Sc1ncnc2scc(-c3ccc(C#N)cc3)c12
O=C(c1cccs1)N(Cc1ccccn1)Cc1ccco1
COc1ccc2cc(CN(Cc3ccco3)C(c3nnnn3C3CCCCC3)C(C)C)c(=O)[nH]c2c1 (centres undefined)
COCCN(C(=O)COC(=O)Cc1cccc(OC)c1)c1c(N)n(Cc2ccccc2)c(=O)[nH]c1=O
O=C1CCCc2ccccc2N1Cc1ccc(Cl)cc1Cl
CCN(C(=O)CSc1nnc(-c2cccs2)n1N)c1c(N)n(Cc2ccccc2)c(=O)[nH]c1=O
CCOC(=O)CSc1nnc(-c2ccc(OC)cc2)n1CC
CC1(C)CC2(CCO1)OC(=O)CC2C(=O)Nc1cccc2ccccc12 (centres undefined)
CO[C@H]1CN(C)C(=O)c2cc(NC(=O)c3ccccc3F)ccc2OC[C@@H](C)N(C(C)=O)C[C@@H]1C
COc1ccc(C(=O)Nc2ccc3c4c(cccc24)CC3)cc1
CCN(CC)c1ccc(NC(=O)c2ccc(NC(=O)C3CCCO3)cc2)c(C)c1 (centres undefined)
CC(C)CNC(=O)c1coc(=O)c(Br)c1
O=C(NCCN1CCOCC1)c1ccc(=O)oc1
O=C(OCCCN1CCCCC1)c1ccc(O)cc1
Cc1ccc(S(=O)(=O)N(C)c2ccc(OC(C)C(=O)N3CCCC3)cc2)cc1C (centres undefined)
OC[C@@H]1[C@@H](c2ccc(C#CC3CCCC3)cc2)[C@H]2CN(CCC(F)(F)F)CCCCN12
C[C@@H]1CN([C@@H](C)CO)C(=O)c2ccccc2-c2ccccc2CO[C@@H]1CN(C)C(=O)Nc1cccc(Cl)c1Cl
C[C@H]1CN([C@@H](C)CO)C(=O)c2cccc(NC(=O)Nc3ccc(C(F)(F)F)cc3)c2O[C@H]1CN(C)C(=O)Nc1cccc2ccccc12
C[C@@H]1CN([C@H](C)CO)C(=O)CCCn2cc(nn2)CO[C@@H]1CN(C)C(=O)Nc1cccc2ccccc12
